Holding throughout (assay): NCI-60 one-dose screen, 48 h (100 = growth as untreated, 0 = no growth, -100 = all killed)
Holding throughout (details): 10 µM unless noted

Assay [1] deals with HCT-15 colon.
The subject of assay [2] is HT29 colon.
The subject of assay [3] is SNB-75 CNS.
Assay [4] deals with SNB-19 CNS.
Assay [5] has as its system U251 CNS.
The subject of assay [6] is PC-3 prostate.
The test system of assay [7] is SK-MEL-5 melanoma.
The subject of assay [8] is UACC-62 melanoma.
For assay [9], the system named is LOX IMVI melanoma.
The test system of assay [10] is SK-MEL-28 melanoma.

The panel holds about 83,000 compounds, 20% with a hit somewhere; the sample as a whole holds those more often.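 96-well plates, one dose, 48 hours. Percent growth reported; active if below 10.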 Values without a mark were called inactive. Activity calls are given as the source filed them.

As for `CC(C)C1(C(C)C)NC(=O)NC1=O`, the growth in [1] is 110%; in assay [2], 103%; in assay [3], 94.5%; in [4], 101%; in assay [5], 103%; in assay [6], 93.3%. Also, the growth was 91.5% in assay [7], 106% in [8], 102% in [9] and 95.9% in [10].
Consider `O=C(Nc1ccc(-n2cc(-c3ccncc3)c(-c3ccc(O)c(Cl)c3)n2)cc1)Nc1ccc(Cl)c(C(F)(F)F)c1`, for which the growth in assay [1] is 9.15% (active); in assay [2] it was 47.9%; in assay [3] it was 28%; in assay [4] it was 27.7%; in assay [5] it was 5.79% (active); in assay [6], 1.79% (active). In addition, the growth in [7] was -73.6% (active); in assay [8], 9.18% (active); in assay [9], 16.6%; in assay [10] it was 20.1%.
For the compound `CC(C)[C@@H]1NC(=O)[C@]2(C)CSC(=N2)c2ccnc(c2)CNC(=O)C[C@@H](/C=C/CCS)OC1=O`, the growth in assay [1] is 52%; in [2], 2.76% (active); in assay [3] it was 25.8%; in assay [4] it was 23.6%; in assay [5], -66.6% (active); in assay [6] it was 17.7%. In addition, the growth in assay [7] was -88.2% (active); in assay [8], -36.7% (active); in [9] it was -94.9% (active); in assay [10], 16.6%.
For `O[C@@H]1CCO[C@H](c2ccc3ccccc3c2)C1`, the growth is 85.9% in [1]; 100% in assay [2]; 97.2% in assay [3]; 101% in assay [4]; 96.7% in [5]; 95.5% in [6]. Besides, the growth in assay [7] is 102%; in assay [8] it was 100%; in assay [9], 102%; in [10], 111%.
Regarding `C=CCn1c(SCC(=O)Nc2ccc(C(=O)/C=C/c3cc(OC)c(OC)c(OC)c3)cc2)nnc1-c1ccc(OC)cc1`, the growth in [1] is -1.54% (active); in assay [2] it was -27.9% (active); in [3], 6.75% (active); in assay [4] it was 14.3%; in [5], -65.2% (active); in [6] it was 25.1%. Also, the growth is 1.15% (active) in assay [7], -6.54% (active) in assay [8], -43.5% (active) in [9] and 10.1% in [10].
With `CN(C)c1ccc(/C=N/n2c(-c3cc(F)c(Cl)cc3Cl)nn(CN3CCOCC3)c2=S)cc1`, the growth in assay [1] was 103%; in [2], 110%; in [3] it was 97.7%; in [4], 99.4%; in assay [5], 89%; in assay [6] it was 103%. The growth in assay [7] was 92.3%; in assay [8] it was 94.8%; in [9] it was 96.1%; in assay [10], 108%.
For the compound `COc1ccc(NC(=O)COCCOCCNC[C@@H]2C(=O)O[C@H]3[C@H]2CC/C(COC(=O)OC/C2=C/CC[C@@]4(C)O[C@H]4[C@H]4OC(=O)[C@@H](CN(C)C)[C@@H]4CC2)=C\CC[C@@]2(C)O[C@@H]32)c(O)c1C(N)=O`, the growth in assay [1] is 17.1%; in [2] it was 14%; in assay [3] it was 84.1%; in assay [4], 94.1%; in assay [5] it was 80.8%; in assay [6], 80.2%. In addition, the growth is 85.7% in [7], 43% in assay [8], 35.1% in [9] and -6.54% (active) in [10].
For `O=C(Cn1c2ccccc2c2ccncc21)N/N=C\c1ccc2ccccc2c1`, the growth in [1] is 23.8%; in assay [2], -8.93% (active); in [3] it was 3.82% (active); in assay [4], 40.5%; in assay [5], -25.9% (active); in assay [6] it was 13.8%. Also, the growth in assay [7] was 15.4%; in [8] it was 7.54% (active); in assay [9] it was 19.4%; in assay [10], 58.3%.
With `Cc1c(Cl)ccc2c(C(=O)Cl)cc(-c3ccccc3)nc12`, the growth in assay [1] is 101%; in assay [2], 116%; in [3], 97.4%; in [4], 98.6%; in assay [5], 96.6%; in [6] it was 96%. Further, the growth in assay [7] was 96.5%; in [8], 92.7%; in assay [9], 94.9%; in [10] it was 103%.
On to `CC(=O)N[C@@H](CNC(=O)c1cc(NC(=O)c2cc(NC(=O)c3cc(NC(=O)c4nccn4C)cn3C)cn2C)cn1C)CC(=O)Nc1cn(C)c(C(=O)Nc2cc(C(=O)Nc3cc(C(=O)Nc4cc(C(=O)NCCCN(C)CCCNC(=O)c5cccc(C(=O)O)c5)n(C)c4)n(C)c3)n(C)c2)n1`, for which the growth in assay [1] was 103%; in [2], 67.6%; in assay [3], 107%; in assay [4], 86.3%; in assay [5] it was 64%; in assay [6], 88.6%. The growth in assay [7] was 96.6%; in assay [8], 59.1%; in assay [9] it was 80.7%; in [10], 107%.
As to `COc1ccc2c(c1)O/C(=C/c1ccc(OCC(=O)Nc3ccc(S(N)(=O)=O)cc3)cc1)C2=O`, the growth in [1] is 93.7%; in assay [2], 102%; in [3], 89.8%; in assay [4], 92.1%; in assay [5] it was 97.7%; in assay [6], 91%. The growth was 94.3% in [7], 88% in assay [8], 101% in assay [9] and 108% in [10].
For the compound `Oc1ccc(Cl)cc1Sc1cc(Cl)ccc1O`, the growth in assay [1] is 92.9%; in assay [2] it was 102%; in assay [3], 63.4%; in [4], 95.1%; in assay [5] it was 93.9%; in assay [6], 89.6%. In addition, the growth was -14.2% (active) in assay [7], 58.8% in assay [8], 88.1% in [9] and 52.5% in [10].
Regarding `CC[C@H]1[C@@H]2C=C[C@@H]3[C@H]4C/C=C\C(=O)NCCC[C@@H]5NC(=O)/C(=C(O)/C=C/[C@@H]4C[C@@H]3[C@H]2C[C@H]1C)C5=O`, the growth in assay [1] was -29.4% (active); in assay [2], 14.4%; in assay [3], -85.6% (active); in [4] it was -40.6% (active); in assay [5] it was 46.5%; in assay [6], -35.3% (active). For the same compound, the growth was -70.4% (active) in assay [7], 72.6% in [8], -84.8% (active) in assay [9] and 60.9% in [10].

The values above are taken from PubChem BioAssay (NCI).
